Results from PubChem BioAssay (NCATS).
Inconclusive results are not listed. Calls of active or inactive are those of the source. Calls follow the shape of the dose curve; as a rule, active = well fitted curve in the direction sought with a large enough effect; inconclusive = small, poorly fitted or top-dose-only effect, or another doubt; inactive = no such curve, though single readings can be large; an effect the other way counts as inactive or inconclusive.

How the values were obtained:
[1] = molecular target: Glutathione peroxidase 1 (Homo sapiens) (UniProt P07203); experiment: Primary qHTS Assay for Inhibitors of Recombinant Selenoprotein Glutathione Peroxidase 1 (GPX1) (AID 1845191); also: nearly all actives have a fitted effect of over 65% in size
Outline: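 GR-coupled readout: NADPH consumption tracked by fluorescence, ex 340/em 450 nm, at t=0 and after 15 min at RT. Final mix 10 nM GPX1, 1 mM GSH, 0.5 mM CHP, 0.5 mM NADPH, 100 nM GR, 0.01% BSA, following 30 min enzyme–compound preincubation.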

[2] = molecular target: Phospholipid hydroperoxide glutathione peroxidase GPX4 (Homo sapiens) (UniProt P36969); experiment: Primary qHTS Assay for Inhibitors of Recombinant Selenoprotein Glutathione Peroxidase 4 (GPX4) (AID 1845192); also: nearly all actives have a fitted effect of over 65% in size
Outline: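 Steps: GPX4 plus compound, 30 min RT; add GR/GSH/NADPH master mix; start with cumene hydroperoxide; read 340/450 nm fluorescence at 0 and 15 min. Finals were 200 nM GPX4, 1 mM GSH, 0.5 mM CHP, 0.5 mM NADPH, 100 nM GR.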

[3] = molecular target: Luciferin 4-monooxygenase (Photinus pyralis) (UniProt P08659); experiment: Primary firefly luciferase (FLuc) qHTS assay for identification of artifact compounds. (AID 1845220); also: nearly all actives have a fitted effect of over 60% in size
Outline: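 Enzymatic FLuc inhibition assay: compounds pre-exposed to luciferin/ATP (10 uM each) for 15 min, then purified P. pyralis enzyme at 10 nM added. Read-out: luminescence at 5 min.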

[4] = system: Nanoluciferase (engineered Oplophorus gracilirostris luciferase); experiment: Primary Nanoluciferase (NLuc) qHTS assay for identification of artifact compounds. (AID 1845222);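 also: NLuc secreted into diluted conditioned medium of S16 cells; series mostly up to about 54 µM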
Outline: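 S16 cell supernatant NLuc, 1:55; cpds qHTS; 15 min RT dark; Nano-Glo substrate 1:100, 5 min; luminescence; Hill fit of % inhibition.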

[5] = Primary redox qHTS assay for identification of artifact compounds. (AID 1845223)
Outline: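 Redox-cycling detection via DTT (250 uM final) oxidation coupled to Amplex Red (25 uM)/HRP (250 mU/mL) in HBSS. 15 min preincubation plus 30 min after DTT, room temperature. Ex/Em 525/598 nm; 4-parameter Hill fit against DMSO and 10 uM DA3003.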

Measured: Potency

Sequence of Glutathione peroxidase 1 (Homo sapiens) (P07203 whole entry, looked up): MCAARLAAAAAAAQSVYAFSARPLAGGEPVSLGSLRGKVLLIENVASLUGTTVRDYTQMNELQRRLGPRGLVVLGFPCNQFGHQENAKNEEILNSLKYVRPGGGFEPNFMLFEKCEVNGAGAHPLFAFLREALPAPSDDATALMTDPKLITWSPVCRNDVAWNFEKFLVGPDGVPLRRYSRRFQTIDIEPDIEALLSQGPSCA
Sequence of Phospholipid hydroperoxide glutathione peroxidase GPX4 (Homo sapiens) (P36969 whole entry, looked up): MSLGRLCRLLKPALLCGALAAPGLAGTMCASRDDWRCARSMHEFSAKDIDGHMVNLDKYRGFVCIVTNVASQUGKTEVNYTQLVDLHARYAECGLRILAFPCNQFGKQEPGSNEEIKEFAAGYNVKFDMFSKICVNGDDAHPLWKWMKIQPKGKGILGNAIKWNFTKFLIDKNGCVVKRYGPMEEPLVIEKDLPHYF

CC(O)CCc1ccc(O[C@@H]2O[C@H](CO)[C@@H](O)[C@H](O)[C@H]2O)cc1 (stereo not given in full)
inactive: [1] | [2] | [3] | [4] | [5]

COC(=O)C1=COC(OC2OC(CO)C(O)C(O)C2O)C2C(C)CC(=O)C12O (stereo not given)
inactive: [1] | [2] | [3] | [4] | [5]

C=C[C@H]1[C@H](O[C@@H]2O[C@H](CO)[C@@H](O)[C@H](OC(=O)/C=C/c3ccc(O)c(OC)c3)[C@H]2O)OC=C2C(=O)OCC[C@]21O
inactive: [1] | [2] | [3] | [4] | [5]

OC[C@@]1(O)CO[C@@H](OC[C@H]2O[C@@H](Oc3ccccc3)[C@H](O)[C@@H](O)[C@@H]2O)[C@@H]1O
inactive: [1] | [2] | [3] | [4] | [5]

COC(=O)C1=COC(OC2OC(CO)C(O)C(O)C2O)C2C(C)C(OC(C)=O)C(OC(=O)c3ccccc3)C12 (stereo not given)
inactive: [1] | [2] | [3] | [4] | [5]

Nc1nc(COC(=O)c2ccc([N+](=O)[O-])cc2)nc(Nc2ccccc2)n1
inactive: [1] | [2] | [3] | [4] | [5]

COc1cc(O)cc(O[C@@H]2O[C@H](CO)[C@@H](O[C@@H]3OC[C@](O)(CO)[C@H]3O)[C@H](O)[C@H]2O)c1OC
inactive: [1] | [2] | [3] | [4] | [5]

O=C(O)c1cc(O[C@@H]2O[C@H](CO)[C@@H](O)[C@H](O)[C@H]2O)ccc1O
inactive: [1] | [2] | [3] | [4] | [5]

C=CC(C)(CC/C=C(\C)C(=O)OC)OC1OC(COC(=O)CC(C)(O)CC(=O)O)C(O)C(O)C1O (stereo not given)
inactive: [1] | [2] | [3] | [4] | [5]

C[C@@H]1O[C@@H](OC(=O)Cc2ccccc2)[C@H](O)[C@H](O)[C@H]1O
inactive: [1] | [2] | [3] | [4] | [5]

COc1cc(C(CO)C(OC2OC(CO)C(O)C(O)C2O)c2ccc(O)c(OC)c2)ccc1O (stereo not given)
inactive: [1] | [2] | [3] | [4] | [5]

O=C(Cc1ccccc1)OC[C@H]1O[C@H](O[C@H]2O[C@H](CO)[C@@H](O)[C@H](O)[C@H]2O)[C@H](O)[C@@H](O)[C@@H]1O
inactive: [1] | [2] | [3] | [4] | [5]

COc1cc(OC)cc(-c2ccc3c(-c4ccc(F)cc4)[nH]nc3n2)c1
inactive: [1] | [2] | [3] | [4] | [5]

C/C=C1/[C@H](O[C@@H]2O[C@H](CO)[C@@H](O)[C@H](O)[C@H]2O)OC=C2C(=O)O[C@@H]3C[C@@H](C(C)CO)[C@H](COC(=O)C[C@H]21)[C@H]3C (stereo not given in full)
inactive: [1] | [2] | [3] | [4] | [5]

C/C=C1\[C@H](O[C@@H]2O[C@H](CO)[C@@H](O)[C@H](O)[C@H]2O)OC=C(C(=O)O)[C@H]1CC(=O)OCCc1ccc(O)cc1
inactive: [1] | [2] | [3] | [4] | [5]

C=C(C)C(O)COc1ccc(CC(=O)O)cc1 (stereo not given)
inactive: [1] | [2] | [3] | [4] | [5]

Cc1c(NC(=O)N2CCOCC2)ccc2c1c1ccccc1n2C(C)C
inactive: [1] | [2] | [3] | [4] | [5]

COc1cc(C(O)C2COC(c3ccc(OC4OC(CO)C(O)C(O)C4O)c(OC)c3)C2CO)ccc1O (stereo not given)
inactive: [1] | [2] | [3] | [4] | [5]

C=CC1(C)C=C2CC[C@H]3[C@@](C)(C(=O)O)CCC[C@]3(C)C2CC1 (stereo not given in full)
inactive: [1] | [2] | [3] | [4] | [5]

COc1cc(/C=C/C(=O)OC[C@H]2O[C@@H](OC3CC(C)=C(C(=O)O)C(C)(C)C3)[C@H](O)[C@@H](O)[C@@H]2O)cc(OC)c1O (stereo not given in full)
inactive: [1] | [2] | [3] | [4] | [5]

O=C(c1ccc(Cl)c([N+](=O)[O-])c1)N1CCN(c2ccccc2F)CC1
inactive: [1] | [2] | [3] | [4] | [5]
